Bioassay records as filed in PubChem BioAssay.
NR3A LBD binder: binders of NR3A ligand-binding domain, primary screen, biophysical, differential scanning fluorimetry, uHTS; AID 1259313, 2017; Glutamate receptor ionotropic, NMDA 3A (GRIN3A) ligand-binding domain; actives 2.5% (n = 340,000); Tm shift relative to glycine control, % at 25 µM; NR3A LBD differential scanning fluorimetry, Tm shift; 0% = protein alone, 100% = glycine-bound protein;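 active means melting temperature shift of at least 10% of the positive control shift, at one fixed dose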
ADAM17 inh: ADAM17 inhibitors, primary screen, biochemical, QFRET. recombinant ADAM17, EDANS/DABCYL FRET peptide cleavage. inhibition, % at 6.95 µM. actives 0.83% (n = 370,000). AID 720648, 2013;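 active means inhibition above the mean of compounds lying between control limits plus 3 SD, set per campaign, cut at about 8.5% in these data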
ADAM10 inh: human ADAM10 inhibitors, primary screen, biochemical, QFRET, HTS | actives 0.62% (n = 370,000) | AID 720582, 2013 | inhibition, % at 7 µM | recombinant ADAM10, EDANS/DABCYL FRET peptide cleavage, 3 h | Disintegrin and metalloproteinase domain-containing protein 10 (Homo sapiens), O14672;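 active means inhibition above a per-campaign cutoff equal to the mean of compounds falling between control-based bounds plus 3 SD, cut at about 20% in these data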
AHR act: AHR activators, primary screen, cell-based, luminescence, luciferase reporter, human; activation, % at 5 µM; AHR-responsive luciferase reporter cells; Aryl hydrocarbon receptor (Homo sapiens), P35869; actives 2.5% (n = 320,000); in the data active means activation above about 47%
Target sequence (P35869 whole entry, looked up): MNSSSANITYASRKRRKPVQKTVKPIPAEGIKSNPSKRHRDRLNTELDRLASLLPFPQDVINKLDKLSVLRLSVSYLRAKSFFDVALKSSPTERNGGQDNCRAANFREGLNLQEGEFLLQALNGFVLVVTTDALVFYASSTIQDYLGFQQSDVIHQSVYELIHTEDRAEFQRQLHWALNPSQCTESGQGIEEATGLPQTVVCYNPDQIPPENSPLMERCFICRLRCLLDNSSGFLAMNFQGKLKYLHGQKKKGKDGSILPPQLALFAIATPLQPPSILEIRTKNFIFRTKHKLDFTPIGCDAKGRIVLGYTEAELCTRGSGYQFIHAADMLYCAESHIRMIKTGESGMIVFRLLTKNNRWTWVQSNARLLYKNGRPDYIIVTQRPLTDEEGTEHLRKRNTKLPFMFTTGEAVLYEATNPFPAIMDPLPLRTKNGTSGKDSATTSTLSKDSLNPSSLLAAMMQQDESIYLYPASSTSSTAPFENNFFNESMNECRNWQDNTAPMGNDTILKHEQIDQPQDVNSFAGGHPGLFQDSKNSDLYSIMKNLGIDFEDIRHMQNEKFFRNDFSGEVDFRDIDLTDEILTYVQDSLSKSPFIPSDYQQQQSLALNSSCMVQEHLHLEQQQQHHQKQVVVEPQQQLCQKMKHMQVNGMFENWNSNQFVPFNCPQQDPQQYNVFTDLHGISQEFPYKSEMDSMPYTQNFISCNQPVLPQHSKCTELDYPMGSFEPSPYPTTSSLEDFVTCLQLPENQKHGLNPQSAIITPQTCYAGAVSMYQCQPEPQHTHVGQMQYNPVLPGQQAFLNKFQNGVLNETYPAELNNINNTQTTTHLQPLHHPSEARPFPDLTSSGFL
rCAG RNA binder: binders of r(CAG) RNA repeats, primary screen, biochemical, fluorescence | r(CAG) RNA repeat, TO-PRO-1 dye displacement fluorescence | inhibition, % at 3 µM | actives 1.3% (n = 370,000);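 active means inhibition above the plate cutoff, the mean of all test compounds on that plate plus 3 SD, cut at about 35% in these data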;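 further: higher means more dye released from RNA so lower well fluorescence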
proKLK7 act: proKLK7 zymogen activators, primary screen, biochemical, fluorescence intensity | Kallikrein-7 (Homo sapiens), P49862 | purified proKLK7, EDANS-DABCYL substrate fluorescence; 100% is mature enzyme control, 0% vehicle | activation, % at 7 µM | actives 0.9% (n = 370,000);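 active means activation above the mean of all tested compounds plus 3 SD, computed per campaign excluding outliers beyond control limits, cut at about 13% in these data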
ADAM10 ctr: ADAM10 inhibitors, counter-screen for ADAM17 exosite inhibitor project, biochemical, FRET, human ADAM10 | inhibition, % at 6.95 µM | shares compounds with ADAM17 inh | actives 47% (n = 2,900) | recombinant ADAM10, EDANS/DABCYL FRET peptide cleavage, 3 h;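 active means mean inhibition over the triplicate runs exceeds the activity threshold set in the earlier primary screen, cut at about 20% in these data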
ADAM17 confirm: ADAM17 inhibitors, hit retest, confirmation, biochemical, QFRET peptide cleavage; shares compounds with ADAM17 inh; recombinant ADAM17, EDANS/DABCYL QFRET peptide cleavage; inhibition, % at 6.95 µM; actives 65% (n = 2,900);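 active means mean inhibition across replicates above the hit cutoff set in the primary screen, cut at about 8.5% in these data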
Hits are given with their value; - = inactive; . = not tested or not shown. Rows were chosen to be rich in hits. Some 7% of all compounds tested hit in one or more screens of this group.

SMILES	NR3A LBD binder	ADAM17 inh	ADAM10 inh	AHR act	rCAG RNA binder	proKLK7 act	ADAM10 ctr	ADAM17 confirm
CC(=O)Oc1ccc([N+](=O)[O-])cc1N1C(=O)c2ccccc2C1=O	-	9.8	-	-	-	-	22.9	13.5
COc1ccc(-c2nc(NC(=O)C3CC(=O)N(Cc4ccco4)C3)sc2C)cc1 (centres undefined)	-	9.1	-	-	-	-	-	-
CCC(C(=O)Nc1ccccc1N1CCCC1)c1ccccc1Cl (centres undefined)	.	-	-	.	-	-	.	.
Clc1ccc(OCc2nc(-c3ccccn3)no2)c(Br)c1	-	-	-	-	-	-	.	.
O=C(COC(=O)[C@H](Cc1c[nH]c2ccccc12)NC(=O)c1ccc(Cl)cc1)Nc1ccc2c(c1)OCO2	19.7	13.1	-	-	-	-	35.8	19.9
Cc1cc(N2CCCC2=O)cc(C)c1S(=O)(=O)NCCOc1ccc(C(C)(C)C)cc1	-	10.6	-	-	-	-	-	-
COc1ccc(-c2nnc(SCc3c(F)cccc3F)n2N)cc1	.	-	-	.	-	-	.	.
Cc1ccc(Cn2c(=O)c3c(nc4n3CCCN4Cc3ccccc3)n(C)c2=O)cc1	-	10.4	-	-	-	-	-	-
COc1ccc(C2C(C(=O)Nc3ccc(F)cc3F)CCC(=O)N2c2ccc(OC)cc2)cc1 (centres undefined)	.	-	-	.	-	-	.	.
COc1c(C(O)CC(C)C)ccc2c1C(=O)OCc1cc(C)cc(O)c1O2 (centres undefined)	-	-	-	-	-	-	.	.
COc1cc(OC)c(C(=O)Nc2cccnc2)cc1OC	-	-	-	-	-	-	.	.
O=C(CC1CCCC1)N1CC[C@H]2[C@H](CCCN2Cc2ccc(F)cc2)C1	.	-	-	.	-	-	.	.
Cc1[nH]n(C(N)=S)c(=O)c1N=Nc1ccc(S(=O)(=O)N2CCCC2)cc1	-	-	-	-	-	-	.	.
CC(C)N1CCc2c(sc(NC(=O)c3ccc4ccccc4c3)c2C(N)=O)C1	-	-	-	-	-	-	.	.
COc1ccc(F)cc1S(=O)(=O)Nc1ccc(C)cc1	-	11	-	-	-	-	-	-
COc1cccc(C(=O)c2c(-c3ccccc3)ncc3cc(OC)c(OC)cc23)c1	-	12.7	-	.	-	-	-	19.0
CC1CC(C)CN(CCCNC(=O)CN2C(=O)CSc3ccc(S(=O)(=O)N4CCCCC4)cc32)C1 (centres undefined)	-	10	-	-	-	-	-	9.8
CCN(CC)C(=O)c1sc2nc(-c3ccncc3)[nH]c(=O)c2c1C	-	-	-	-	-	-	.	.
CCN(C[C@H]1N[C@@](C)(C(=O)OC)[C@H]2C(=O)N(Cc3ccccc3)C(=O)[C@@H]12)S(=O)(=O)c1ccc(C(C)(C)C)cc1	-	9.4	-	-	-	-	20.8	13.4
O=C(NNC(=O)C1CCC1)c1ccccc1F	-	9.9	-	-	-	-	-	-
C[C@@H]1COc2cccc(N3CCCC3)c2S(=O)(=O)N1	.	-	-	.	-	-	.	.
CC1(C)Oc2ccc(C(=O)N3CCCC3)cc2NC1=O	.	-	-	.	-	-	.	.
CS/C(=C\[N+](=O)[O-])Nc1ccc(Cl)cc1	-	12	-	-	-	-	-	-
COc1cccc(OC)c1C(=O)Nc1cccc(-c2nc3ccccc3[nH]2)c1	-	8.7	-	-	-	-	-	-
O=S(=O)(c1ccccc1)N(F)S(=O)(=O)c1ccccc1	-	-	-	-	-	-	.	.
SMILES	NR3A LBD binder	ADAM17 inh	ADAM10 inh	AHR act	rCAG RNA binder	proKLK7 act	ADAM10 ctr	ADAM17 confirm
CC(OC(=O)C1CC(=O)N(Cc2ccco2)C1)C(=O)Nc1cccc(C#N)c1 (centres undefined)	-	-	-	.	-	-	.	.
Cc1cccc(NC(=O)[C@H]2CC(=O)O[C@@H]2c2ccccc2)c1C	.	-	-	.	-	-	.	.
CCOc1ccc(S(=O)(=O)c2ccc(C)cc2)c2c1no[n+]2[O-]	.	11	-	.	-	-	-	-
CC(=O)Nc1cncc(-c2ccc(CN(C)C)cc2)n1	.	-	-	.	-	-	.	.
Cc1c([N+](=O)[O-])cnc(Sc2ccccc2)c1[N+](=O)[O-]	-	10.4	-	-	-	-	-	-
Cc1cccc(Nc2nc(N)c([N+](=O)[O-])c(NCc3ccccc3)n2)c1	-	9.2	-	-	-	-	-	-
CCc1c(-c2ccc(Cl)cc2)ncn1Cc1cccc(-c2ccccc2)c1	.	11.7	-	.	-	-	-	-
c1ccc(CNc2nnnn2-c2ccccc2)cc1	-	-	-	-	-	-	.	.
C=CC[C@@H](CC(=O)N(CCO)Cc1ccccc1)C(=O)N[C@H](COC(=O)[C@H](CC=C)CC(=O)OC(C)(C)C)Cc1c[nH]c2ccccc12	-	9.9	-	-	-	-	47.8	23.2
CC1CCCC(C)N1C(=O)COC(=O)COc1ccc(C#N)cc1 (centres undefined)	-	9.8	-	-	-	-	-	-
C=CCNC(=S)NNC(=O)c1ccc(C)c(Cl)c1	-	11.9	-	-	-	-	-	-
Cc1ccc(NC2=C(Cl)C(=O)OC2OC(=O)c2ccc(C)cc2)cc1 (centres undefined)	-	9.0	-	-	-	-	-	12
CCn1nc(C)c(C(=O)Nc2cc(Oc3ccc(Cl)cc3)cc([N+](=O)[O-])c2)c1C	-	12.5	-	-	-	-	39.3	17.6
Cc1cccn2c(=O)c3cc(C(=O)N4CCCC(C)C4)sc3nc12 (centres undefined)	-	-	-	-	-	-	.	.
